In ChEMBL document CHEMBL3988442, “University of Dundee, Small-Polar-MMV Screening Library” (2021):
Among all 48,000 compounds or so, about 13,000 (27%) showed an effect of 50% or more. The list shows a part of the results.

Tested on: Wolbachia pipientis
Experiment: Anti-Wolbachia Cell-Based Screen
Assay type: functional
Parameters: scale not given: in the data most compounds retested in dose-response had high values
Details: 5 µM

Compound	Percent Effect [%]
Cc1cc(C)c2c(N3CCN(C(=O)N(C)C)CC3)ncnc2n1	111.7
COc1ccc(CNCCc2ccn(-c3ccccc3)n2)cc1O	7.82
Cc1noc(C)c1C(=O)N1CCC2(CC(N(C)c3ccncn3)C2)C1 (stereo not drawn)	121.5
COc1ccccc1C(O)CNCc1c(C(C)C)nn(C)c1N(C)C (stereo not drawn)	2.712
Cn1nc(CN2CCCC2)c2c1CN(C(=O)c1ccc[nH]1)CC2	-10.94
CC(C)(C)C(=O)NCCC(=O)NS(=O)(=O)c1cccnc1	1.555
CC(=O)c1c(F)cccc1N1CCC(CS(N)(=O)=O)CC1	-2.597
C=C(C)CN1CCOC(Cn2cncn2)C1 (stereo not drawn)	-5.235
CC(C)c1noc(CCCC(=O)NCCOc2ccccc2)n1	-1.504
CCC(CC)N1CCC(c2[nH]ncc2S(C)(=O)=O)C1 (stereo not drawn)	101.4
Cc1ccccc1CS(=O)(=O)NCCCN1CCCC1	-20.74
CN(C(=O)c1ccc(OCC(F)F)nc1)c1ccc2c(c1)CCO2	2.001
Cc1nc(CN2CCCC(Nc3ncnc4ccccc34)C2)no1 (stereo not drawn)	-16.22
CS(=O)(=O)N1CCO[C@@H]2CN(C(=O)COC3CCCC3)C[C@@H]2C1	-4.785
c1cncc(CN2CCC(NCCc3ccc4c(c3)OCO4)CC2)c1	3.399
N#Cc1ccc(SCCC(=O)Nc2ccc(CC(N)=O)cc2)cc1	-23.76
CC(=O)N1CCCN(C(=O)NCCOc2ccc3c(c2)OCO3)CC1	96.11
COc1ccc(C(=O)NC2CC2)c(OC2CCN(C3CCC3)CC2)c1	0.9223
Cc1ccc(CN2CCc3onc(C(=O)NCCN(C)C)c3C2)o1.O=C(O)C(F)(F)F.O=C(O)C(F)(F)F	74.07
CNC(=O)c1cccc(CCNS(C)(=O)=O)c1	-1.562
COC(=O)N1CCCN(Cn2nc(C)c(Br)c2C)CC1	92.29
CS(=O)(=O)CCNC(=O)Nc1sc2ccccc2c1Cl	-6.956
COc1ccccc1[C@@H]1CN(Cc2cnc(N(C)C)nc2)C[C@H]1C(=O)O	-3.277
COc1ccc2nnc(CCC(=O)Nc3nc4c(s3)CCCC4)n2n1	139.1
Cc1ccc(C(=O)Nc2cc(F)ccc2OCC2CCCO2)cn1 (stereo not drawn)	-10.64
O=C(c1ccncc1F)N1CCN(CC2CC2)c2ncccc2C1	10.49

Compound	Percent Effect [%]
Cc1noc([C@]23COC[C@H]2CN(S(=O)(=O)C2CC2)C3)n1	7.077
COc1ccc(OC2CCN(C(=O)C3CCCN(C)C3)CC2)cc1 (stereo not drawn)	0.8407
CC1COCCN1C(=O)COc1cccc(Oc2ccccn2)c1 (stereo not drawn)	91.48
O=C(CCc1cccs1)N1CCC(Nc2cccnn2)CC1	-8.369
COc1ccc(CC2(C(=O)O)CCN(c3nc(C)ncc3C)CC2)cc1	-10.05
Cn1ncc2c1CCCC2NCc1ccc(Cl)s1 (stereo not drawn)	-1.294
Cc1cc(N2CCCC(N(C)C)C2)n2nccc2n1 (stereo not drawn)	14.85
CCN(CC1CCOCC1)C(=O)Cn1cccc(C(F)(F)F)c1=O	-10.75
O=C(O)C(F)(F)F.O=C(c1ccc(F)cc1)N1C[C@@H]2OCCN(c3ncccn3)[C@@H]2C1	-10.32
Cc1n[nH]c(=O)c2c(NC(=O)CN3CCC(O)CC3)oc(C)c12	10.48
CC(c1ccccc1)n1c(SCC(=O)O)nnc1-c1ccccc1Cl (stereo not drawn)	9.035
CCC(O)(CNCc1ncc[nH]1)c1ccc(Br)cc1 (stereo not drawn)	-2.159
COCCOCC(=O)NC(C#N)c1cccc(Cl)c1Cl (stereo not drawn)	-5.462
O=C(CN1CCCC(Cn2cncn2)C1)NCc1ccco1 (stereo not drawn)	1.739
Cc1noc(C2(NC(=O)c3cccnc3O)CCCCC2)n1	14.46
CN(C)Cc1nnc(C2CCCN(c3ncccc3F)C2)n1C (stereo not drawn)	-23.88
CC(C)C[C@H](N)COc1cccc(F)c1Oc1ccc(Cl)cc1	75.53
CC(C)COC(C)C(=O)NCCNS(C)(=O)=O (stereo not drawn)	116.1
COc1cc(-c2noc(C(CC(C)C)N3CCCCC3=O)n2)ccn1 (stereo not drawn)	-8.352
O=C(C1CCOC1)N1C[C@H]2CN(Cc3ccncc3)C(=O)[C@H]2C1.O=C(O)C(F)(F)F (stereo partly drawn)	94.79
CC(C)CC(=O)Nc1ccc2c(c1)ncn2CC(=O)NCCN(C)C	122
Cc1ccc(CN2CCC3(CC2)CCN(Cc2ccoc2)CC3)cc1.O=C(O)C(F)(F)F.O=C(O)C(F)(F)F	17.41
CCNc1cc2c(nn1)CCN(C(=O)c1ccoc1)C2	77.15
Cc1ccc(C#N)c(N2CCC3(CCC(=O)N(CC(N)=O)C3)CC2)n1	-13.92
O=C(O)C(c1ccc2c(c1)OCO2)N1CCC(O)(c2cccnc2)CC1 (stereo not drawn)	-24.46
CN1[C@H]2CC[C@@H]1CN(C(=O)c1nnc3n1CCCC3)CC2	1.056

Compound	Percent Effect [%]
COc1c(CNC2CCN(c3ccccn3)CC2)c(C(C)C)nn1C	112.8
CCOCc1cncc2c1CCN(S(=O)(=O)c1cccc(C)c1)C2	11.95
CC(=O)N1CCC(Oc2cccc(C#N)c2)CC1	-7.429
COc1ccc(C2CC(=O)Nc3c2cnn3C)cc1 (stereo not drawn)	32.7
COCCNC(=O)[C@@]12CCO[C@@H]1CCN(Cc1scnc1C)C2.O=C(O)C(F)(F)F	6.926
CN(C)C(=O)c1ccc(NCCNc2ccc3ccccc3n2)nc1	-5.082
Cc1noc(C)c1CN1CC2(CCN(C(=O)c3cccn3C)C2)CC1=O (stereo not drawn)	-4.057
CC(C)C1SCC(=O)Nc2c1cnn2-c1ccc(Cl)cc1 (stereo not drawn)	114.3
O=C(NCC1(O)CCC1)c1c(O)cc(F)cc1F	120.5
CC[C@@]1(O)CCN(c2ncc(Cl)cc2F)C[C@H]1O	-11.81
CCn1nc(C)cc1C(=O)NCc1cccnc1N(C)C	-6.394
O=C(NCC1CCCCC1)N1C[C@H]2C[C@H](C(=O)N3CCOCC3)[C@@H](C1)O2	-10.09
COc1ccc(Cl)cc1C(=O)NCC1CCN(C(=O)c2ccoc2)CC1	-13.86
CCc1c(C)nn(CC(=O)NC(C(=O)O)c2c(C)n[nH]c2C)c1C (stereo not drawn)	1.191
O=C(c1cc(C2CCCCC2)no1)N1C[C@H]2C[C@H](O)C[C@H]2C1	95.88
CNC(=O)[C@@]12CCO[C@@H]1CCN(Cc1cccc(C)c1)C2.O=C(O)C(F)(F)F	5.352
COCCCC1(CO)CCCN(CCOC)C1 (stereo not drawn)	5.578
COCCn1ccc(NCc2sccc2C)n1	-10.57
N#Cc1ccc(C(=O)N2CCn3c(Cn4cccn4)cnc3C2)cc1.O=C(O)C(F)(F)F	-19.27
O=C(c1ccc(O)cn1)N1CCOC(c2ccc(Cl)c(Cl)c2)C1 (stereo not drawn)	-8.844
CC(C)(C)CC(=O)NCCn1nc(C2CCNC2)c2cccnc21.Cl (stereo not drawn)	117.2
CC(=O)NCC(=O)N1C[C@@H]2CC[C@H](Oc3ccccc3Cl)[C@@H]2C1	95.47
CN(C)c1ccc(CN2CCC(C(O)Cc3ccccc3)CC2)cn1 (stereo not drawn)	1.983
Cn1cccc1C(=O)NC[C@H]1C[C@@H]2CN(C(=O)c3ccno3)C[C@H]2O1	1.866
Cc1cc(C)c2c(c1)NC(=O)C2CC(=O)O (stereo not drawn)	18.62
O=C(NC1COC2(CCN(Cc3cccs3)CC2)C1)c1ccccn1.O=C(O)C(F)(F)F (stereo not drawn)	-12.32

Compound	Percent Effect [%]
CCc1nc(CC(=O)N2CCC(C(=O)N3CCCC3)CC2)cs1	-3.887
NC(=O)C1Cn2ccnc2C2(CCN(C(=O)c3ccncc3)CC2)O1 (stereo not drawn)	116.6
CC(C)n1cc(-c2c(C#N)c(N)nc3c2COCC3)cn1	109.6
Cc1cncc(C2CCCN(Cc3cccn3C)C2)n1 (stereo not drawn)	4.46
CCN(CC)S(=O)(=O)N(C)Cc1ccncc1	-6.423
CCn1cc2c(n1)C(COC)CN(Cc1ccoc1)C2 (stereo not drawn)	-1.069
Cc1nc(C2CCCN2Cc2ccc(S(=O)(=O)N(C)C)o2)no1 (stereo not drawn)	115.8
COc1ccnc(N2CCc3ccc(OC(F)F)cc3C2)n1	18.95
O=C(NCC1COCc2c(-c3cccnc3)nnn2C1)c1cccs1.O=C(O)C(F)(F)F (stereo not drawn)	-12.79
Cc1ccn(-c2ccccc2NCc2cscn2)n1	-9.752
O=C(NCCc1ccccc1)C1CCCN(c2ccc3nncn3n2)C1 (stereo not drawn)	7.633
O=C(CSc1ccccn1)N1C[C@H]2CC[C@@H]1CN(Cc1cscn1)C2	3.579
CCN(CC)S(=O)(=O)c1ccc(NC(=O)C(C)(C)C)cc1	-6.648
CC(Cn1cccn1)NC(=O)NCc1ccc(C(N)=O)cc1 (stereo not drawn)	167.3
CC(C)CNC(=O)N1CC[C@@H]2CN(Cc3cccnc3)S(=O)(=O)[C@@H]2CC1.O=C(O)C(F)(F)F	96.93
O=C(COCc1nc(-c2ccncc2)no1)N1CCCC1	-11.18
NC(=O)c1cnc(NC2CCN(c3ccccc3)CC2)c(Cl)c1	-3.801
CC(C#N)CNC(=O)Nc1ccc(-c2ccc[nH]2)cc1 (stereo not drawn)	-13.54
CCN(CC)C(=O)c1cccc(Cn2nc(C)cc2C)c1	-2.548
CCS(=O)(=O)CC(C)NC(=O)N(C)Cc1cc(Cl)cn1C (stereo not drawn)	-1.914
COc1ccc(-c2noc([C@@H]3C[C@@H](O)CN3C3CCN(C)CC3)n2)cc1	-10.46
O=S(=O)(c1ccc(F)cc1)N1CCCCC1c1cc[nH]n1 (stereo not drawn)	93.21
CCCOC(C)C(=O)NCc1cc2n(n1)CCCN(C1CCCCC1)C2 (stereo not drawn)	111
Cc1ccc2c(-c3nc4c([nH]3)CCNC4C(=O)O)cccc2n1 (stereo not drawn)	0.6964
CC1CCN(C(=O)CSCc2nc(C3CC3)no2)CC1	2
